High-throughput results deposited in PubChem by Broad Institute.
The list is not random: actives were taken first. Their share in the collection is about 3.2%.
DENV2 CPE: inhibitors of DENV2 cytopathic effect | DENV2-infected cells, cytopathic effect rescue, plate reader | CPE inhibition, % at 9.99 µM | actives 1.7% (n = 350,000) | AID 651640; in the data active means CPE inhibition above about 20%, passing the limit was not always enough; inconclusive means no clear call, values can overlap the other calls; tested in BHK-21 cells;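 further: 0% = median of neutral control wells and 100% = median of positive control wells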
PGC1a acetyl inh: lowers PGC1a acetylation signal in U2OS cells | actives 0.17% (n = 350,000) | AlphaScreen anti-acetyl-lysine; with virally co-expressed GCN5 acetyltransferase | inhibition, % at 15.6 µM;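 active means every replicate shows inhibition of at least 40%; inconclusive means mean inhibition at least 40% but some replicate below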;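 further: 0% = neutral control wells and 100% = positive control wells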
ERAP1 HTS inh: inhibitors of human ERAP1 aminopeptidase; recombinant ERAP1, Leu-AMC fluorescence, 60 min; inhibition, % at 10.7 µM; Q9NZ08; actives 0.15% (n = 340,000);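 active means mean replicate inhibition of at least 30%, or all replicates individually reaching that 30% level; inactive means mean below 30% and not every replicate reaching it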;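 further: 0% = neutral control wells and 100% = L-leucinethiol positive control wells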
Target sequence (Q9NZ08 whole entry, looked up): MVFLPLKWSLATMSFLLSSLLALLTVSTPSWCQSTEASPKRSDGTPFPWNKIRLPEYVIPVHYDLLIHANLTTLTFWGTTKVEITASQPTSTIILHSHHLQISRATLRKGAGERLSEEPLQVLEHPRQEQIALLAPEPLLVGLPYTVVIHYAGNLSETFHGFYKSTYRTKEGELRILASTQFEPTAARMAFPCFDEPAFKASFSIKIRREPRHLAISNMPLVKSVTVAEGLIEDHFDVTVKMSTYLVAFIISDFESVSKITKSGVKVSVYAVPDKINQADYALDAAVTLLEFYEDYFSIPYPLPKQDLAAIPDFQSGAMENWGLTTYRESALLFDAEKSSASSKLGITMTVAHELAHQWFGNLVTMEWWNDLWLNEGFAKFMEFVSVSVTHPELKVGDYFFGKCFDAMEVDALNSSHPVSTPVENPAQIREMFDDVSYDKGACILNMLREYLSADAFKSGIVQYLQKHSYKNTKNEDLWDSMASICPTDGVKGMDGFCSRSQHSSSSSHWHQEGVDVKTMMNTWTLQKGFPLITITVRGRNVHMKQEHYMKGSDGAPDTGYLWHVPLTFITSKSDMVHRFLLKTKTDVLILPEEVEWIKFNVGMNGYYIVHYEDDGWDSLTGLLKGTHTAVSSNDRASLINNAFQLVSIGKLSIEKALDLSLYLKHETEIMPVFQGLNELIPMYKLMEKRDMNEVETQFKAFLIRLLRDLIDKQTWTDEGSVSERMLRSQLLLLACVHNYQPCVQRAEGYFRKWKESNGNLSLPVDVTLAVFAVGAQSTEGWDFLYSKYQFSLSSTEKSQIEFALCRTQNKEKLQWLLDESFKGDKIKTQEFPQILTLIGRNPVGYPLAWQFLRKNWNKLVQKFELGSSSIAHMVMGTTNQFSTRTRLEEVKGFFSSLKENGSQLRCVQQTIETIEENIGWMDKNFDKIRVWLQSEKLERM
GSIS activator: GLuc luminescence reporter in INS-1E cells, primary screen for activators of glucose-dependent secretion of insulin | actives 0.61% (n = 370,000) | INS-1E GLuc reporter insulin secretion, 2-3 h | activation, % at 16.6 µM;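 active means lowest replicate activation of at least 40%, so every replicate reaches that level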;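 further: 0% = median of neutral control wells and 100% = median of IBMX positive control wells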
Ecoli rRNA inh: selective bacterial rRNA inhibition in E. coli; E. coli WT GFP vs humanized-ribosome RFP mutants, fluorescence, 24 h; active compounds read low; DMSO median 0, no signal -100; GFP signal change (wild-type ribosome), % (test concentration not listed); actives 1.6% (n = 350,000);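 active means significant combined selectivity score with lowered wild-type GFP, culture density cut under 30%, mutant RFP and density less affected; inactive means any of these conditions unmet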
CaV13 FRET inh: Primary screen for inhibitors of IQ motif and Ca2+-dependent inactivation inhibitor domain binding in CACNA1D, Förster resonance energy transfer in living cells, …. HEK cells, CFP/YFP FRET ICDI-IQ, plate reader, 10 min; percent FRET-ratio fall versus neutral wells. inhibition, % at 12.3 µM. actives 0.098% (n = 340,000);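 active means mean replicate inhibition of at least 30% and at least 1% of replicates passing that level; inconclusive means only one of the two criteria is met; inactive means neither criterion is met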;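 further: 0% = median of the neutral control wells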
Active calls of the source: *; ? = inconclusive; / = not tested or not shown.

SMILES	DENV2 CPE	PGC1a acetyl inh	ERAP1 HTS inh	GSIS activator	Ecoli rRNA inh	CaV13 FRET inh
CC(=O)c1cc2ccc(O)cc2oc1=O	-6.7	6.9	/	8.1	12.1	33.4*
C#Cc1cccc(C(=O)N2CCCC(Nc3cccc(F)c3)C2)c1 (stereo not given)	1.5	/	-4.1	-17.8	-33.1*	-5.2
CCC(C)(C)n1nnnc1C(c1cccnc1)N1CCC(Cc2ccccc2)CC1 (stereo not given)	-3.4	/	0.3	-39.7	-33.0*	-6.7
Cc1ccc2nc(SCC(=O)Nc3ccc(Cl)cc3)nc(=O)n2c1	-3.2	/	-0.2	-2.8	7.0	-5.1
CC=Cc1ccc2n(c1=O)C[C@H]1[C@H](CO)[C@@H](C(=O)N(C)C)N(Cc3cccc(F)c3)[C@@H]21 (mixture of isomers)	55.7*	/	-3.3	11.7	-1.4	/
S=c1nc[nH]c2c1cnn2Cc1ccccc1	-4.1	44.6*	-1.6	4.9	-1.6	-4.6
COc1ccc(C(=O)Nc2ccc3ccccc3c2)c(OC)c1	-5.6	12.6	-1.2	9.1	-27.5*	-4.8
Cc1cccc(Nc2nc(N)c([N+](=O)[O-])c(N3CCOCC3)n2)c1	-1.9	/	6.6	/	-24.1*	-5.0
COc1ccc(N(C)S(=O)(=O)c2cccc(C(=O)NC3CCCC3)c2)cc1	1.2	-15.3	-1.6	-28.6	-26.3	-6.2
Cc1ccc(C(=O)C2CCN(CC(=O)Nc3nc(C)cs3)CC2)cc1	3.0	-8.7	-3.6	3.5	-21.5*	-7.4
CC(=O)N(C)C[C@@H]1Oc2cc(C#CC3CC3)ccc2S(=O)(=O)N([C@H](C)CO)C[C@@H]1C	/	-0.4	/	-0.8	-2.9	/
CC(C)CC#Cc1cnc2c(c1)C(=O)N([C@@H](C)CO)C[C@@H](C)[C@H](CN(C)C(=O)c1ccc(F)cc1)O2	-1.5	4.1	-4.9	-15.5	-1.8	/
COc1ccccc1C#Cc1ccc2c(c1)[C@H]1[C@H](CCN1S(=O)(=O)c1ccc(C)cc1)[C@H](CO)N2C	/	/	/	18.2	0.8	/
Cc1cccc2sc(NNC(=O)c3ccc(S(=O)(=O)N4CCCC(C)C4)cc3)nc12 (stereo not given)	-8.8	4.7	3.6	-7.0	-5.9	42.7*
COc1ccc(Br)cc1C(=O)Nc1cccc(C)c1	/	-4.6	/	51.5*	/	/
O=C(c1ccc(Cl)cc1)N1CCN(c2ccc(F)cc2)CC1	/	-6.4	/	/	/	-5.5
COc1ccc(S(=O)(=O)N(C)C[C@@H]2Oc3ccc(NC(=O)CCC(F)(F)F)cc3CC(=O)N([C@@H](C)CO)C[C@@H]2C)cc1	41.6*	-11.8	-2.4	-6.3	-0.9	/
CN1CCN(C(=O)C[C@H]2CC[C@H]3[C@@H](COC[C@H](O)CN3Cc3ccc4c(c3)OCO4)O2)CC1	56.0*	0.9	0.6	2.7	-1.3	/
C[C@H](CO)N1C[C@H](C)[C@@H](CN(C)C(=O)c2ccccc2)Oc2cc(C3=CCCC3)ccc2S1(=O)=O	5.0	/	-3.7	-4.5	2.1	/
C[C@H](CO)N1C[C@H](C)[C@@H](CN(C)Cc2ccc(-c3ccccc3)cc2)OCc2ccccc2-c2c(n(C)c3ccccc23)C1=O	12.0	/	-0.2	-17.8	4.5	/
Cc1ccc(S(=O)(=O)N(C)C[C@@H]2OCCCC[C@H](C)Oc3ccc(NC(=O)Nc4ccc(C(F)(F)F)cc4)cc3C(=O)N([C@@H](C)CO)C[C@H]2C)cc1	23.4*	1.9	2.2	15.8	1.3	/
CC(C)NC(=O)Nc1cccc2c1O[C@H](CN(C)C(=O)NC1CCCCC1)[C@@H](C)CN([C@@H](C)CO)C2=O	/	-3.3	3.8	4.5	-0.7	/
C/C=C(/C)C(=O)O[C@@H]1c2c(ccc3ccc(=O)oc23)OC(C)(C)[C@@H]1OC(=O)/C(C)=C\C	25.9*	/	-1.5	-25.2	-4.7	-9.1
C[C@@H]1CCCCO[C@@H](CN(C)S(=O)(=O)c2ccc(F)cc2)[C@H](C)CN([C@H](C)CO)C(=O)c2cc(NS(=O)(=O)c3ccccc3)ccc2O1	-3.3	-5.0	2.5	-18.2	-1.7	/
C[C@@H]1CN([C@@H](C)CO)C(=O)c2cc(NC(=O)C3CCCCC3)ccc2O[C@@H](C)CCCCO[C@@H]1CN(C)Cc1ccc(C(F)(F)F)cc1	-0.1	-3.3	/	2.2	5.4	/
SMILES	DENV2 CPE	PGC1a acetyl inh	ERAP1 HTS inh	GSIS activator	Ecoli rRNA inh	CaV13 FRET inh
COc1cccc(NC(=O)Nc2ccc3c(c2)OC[C@H](C)NC[C@H](C)[C@@H](OC)CN(C)C3=O)c1	-5.5	9.0	-4.8	-11.1	-3.9	/
COc1ccc(NC(=O)N(C)C[C@H]2Oc3ncc(C#CCC(C)C)cc3C(=O)N([C@H](C)CO)C[C@@H]2C)cc1	8.9	0.6	1.0	-14.0	-2.0	/
C[C@@H]1CN([C@H](C)CO)C(=O)Cc2cc(NC(=O)Nc3cccc4ccccc34)ccc2O[C@H]1CN(C)Cc1ccc(C(F)(F)F)cc1	-7.8	-1.4	0.8	7.4	1.7	/
CC1=CN2C(=N)/C(=C/c3cn(CCCOc4ccccc4C)c4ccccc34)C(=O)N=C2S1	/	/	/	47.2*	/	-5.2
COc1ccc(S(=O)(=O)N(C)C[C@H]2OCCCC[C@@H](C)Oc3ccc(NS(C)(=O)=O)cc3C(=O)N([C@@H](C)CO)C[C@@H]2C)cc1	22.4*	-24.6	0.1	-6.3	-1.6	/
CCOC(=O)c1ccc(Nc2ncnc3ccc(C)cc23)cc1	/	-3.6	/	85.2*	/	/
COc1ccccc1C(=O)Nc1ccc2ccccc2c1	-5.6	/	/	5.1	-32.7*	-4.7
C[C@H](CO)N1C[C@H](C)[C@H](CN(C)C(=O)c2ccccc2)Oc2cc(C3=CCCC3)ccc2S1(=O)=O	27.3*	-4.5	-1.0	-8.8	-6.4	/
CO[C@H]1CN(C)C(=O)c2ccc(NC(=O)NC(C)C)cc2OC[C@H](C)N(C(=O)NC(C)C)C[C@@H]1C	/	/	/	-3.4	1.1	/
COc1nc(-c2ccccc2)c2cc(C)ccc2n1	-0.8	11.0	8.2	72.0*	4.0	-20.3
CCCC(=O)Nc1ccc2c(c1)C(=O)N(C)[C@H]1CC[C@H](CC(=O)NCCCN(C)C)O[C@@H]1CO2	60.7*	0.8	-0.1	3.5	3.5	/
Cc1nn(-c2ccc(C(=O)O)cc2)c2c1C(=O)CC(C)(C)C2	-2.0	-1.6	0.8	-1.9	9.4	-5.6
CC1CCC(C(C)C)C(OC(=O)Cn2c(-c3ccc(Cl)cc3)[n+](C)c3ccccc32)C1 (stereo not given)	-1.0	1.8	31.0*	88.4	-58.4	-4.0
C[C@@H]1CN([C@H](C)CO)C(=O)c2cc(C#CCc3ccccc3)cnc2O[C@H]1CN(C)C(=O)C1CCC1	-1.9	-1.1	-0.3	54.0*	-2.1	/
CCC(C)(C)NC(=O)c1ccccc1Oc1ccccc1	1.5	/	1.9	11.8	-25.5	-10.6
O=C(C[C@H]1CC[C@H]2[C@@H](COC[C@@H](O)CN2C(=O)Nc2cc(Cl)cc(Cl)c2)O1)N1CCOCC1	/	0.1	/	-10.4	-26.6*	/
CCCCOP(=O)(c1ccc(N(C)C)cc1)C(O)c1cc(OC)c(OC)c(OC)c1 (stereo not given)	17.6	-5.9	/	-7.1	-6.8	-3.3
